Measurements taken from PubChem BioAssay (NCI).
The panel holds about 83,000 compounds, 20% with a hit somewhere; the sample as a whole holds those more often.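 In brief: 96-well plates, 48 h treatment, single concentration, percent growth endpoint.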 Unmarked numbers belong to inactive results. Activity calls are given as the source filed them. The calls were made as follows: active = growth percent below 10; inactive = the rest.

Key:
Experiment in all cases: NCI-60 one-dose screen, 48 h (100 = growth as untreated, 0 = no growth, -100 = all killed)
Conditions in all cases: 10 µM unless noted
SK-MEL-2 melanoma = test system: SK-MEL-2 melanoma
EKVX NSCLC = test system: EKVX NSCLC
SN12C renal = test system: SN12C renal
UO-31 renal = test system: UO-31 renal
TK-10 renal = test system: TK-10 renal
ACHN renal = test system: ACHN renal
CAKI-1 renal = test system: CAKI-1 renal
A498 renal = test system: A498 renal
CCRF-CEM leukemia = test system: CCRF-CEM leukemia
MOLT-4 leukemia = test system: MOLT-4 leukemia
SR leukemia = test system: SR leukemia
RPMI-8226 leukemia = test system: RPMI-8226 leukemia
OVCAR-8 ovarian = test system: OVCAR-8 ovarian
OVCAR-5 ovarian = test system: OVCAR-5 ovarian
OVCAR-4 ovarian = test system: OVCAR-4 ovarian
SK-OV-3 ovarian = test system: SK-OV-3 ovarian
IGROV1 ovarian = test system: IGROV1 ovarian
OVCAR-3 ovarian = test system: OVCAR-3 ovarian
NCI/ADR-RES ovarian = test system: NCI/ADR-RES ovarian
HS 578T breast = test system: HS 578T breast

SMILES | growth (SK-MEL-2 melanoma) | growth (EKVX NSCLC) | growth (SN12C renal) | growth (UO-31 renal) | growth (TK-10 renal) | growth (ACHN renal) | growth (CAKI-1 renal) | growth (A498 renal) | growth (CCRF-CEM leukemia) | growth (MOLT-4 leukemia) | growth (SR leukemia) | growth (RPMI-8226 leukemia) | growth (OVCAR-8 ovarian) | growth (OVCAR-5 ovarian) | growth (OVCAR-4 ovarian) | growth (SK-OV-3 ovarian) [%] | growth (IGROV1 ovarian) | growth (OVCAR-3 ovarian) | growth (NCI/ADR-RES ovarian) | growth (HS 578T breast) [%]
C=C1CC[C@@H]2[C@]3(C)COC(c4cn(-c5ccccc5)nc4-c4ccccc4)O[C@@H]3CC[C@@]2(C)[C@@H]1C/C=C1/C(=O)OC[C@H]1O (stereo not given in full) | -81.1% (active) | -63.5% (active) | -67.1% (active) | -78.1% (active) | -57.3% (active) | -95.5% (active) | -39.7% (active) | -13.9% (active) | 31.5% | -45.7% (active) | -32.7% (active) | -10.3% (active) | -49.5% (active) | -50.5% (active) | -30.4% (active) | 12.6 | -76.7% (active) | -77.8% (active) | -69.4% (active) | –
Cc1c(C(=O)NNC(=O)Nc2ccc(Cl)cc2)nnn1-c1ccc(Br)cc1 | 109% | 88% | 103% | 75.7% | 96.1% | 99.7% | 83.9% | 99.8% | 89% | 83.5% | 89.9% | 98.7% | 101% | 102% | 86.4% | 79.6 | 97.6% | 116% | 94.4% | –
NS(=O)(=O)c1ccc(CCNC(=O)CSc2ccc(-c3ccc(Br)cc3)nn2)cc1 | 56.4% | 74.3% | 80.7% | 56.4% | 72.2% | 59.6% | 65.3% | 78.4% | 54.3% | 39% | 55.9% | 40.1% | 64.6% | 94.9% | 49.3% | 73 | 72.1% | 91% | 102% | 73.1
CC(C)c1ccc2c(N)c(C(=O)Nc3ccc(C(F)(F)F)cn3)sc2n1 | 77.6% | 26.4% | 70.5% | 62% | 76.5% | 49% | 55.2% | 115% | 34.1% | 7.3% (active) | 41.9% | 37.9% | 63.8% | 89.9% | 32.4% | 83.9 | 81.2% | 83% | 25% | –
Cc1ccc2c(N)c(C(=O)Nc3ccc(OC(F)(F)F)cc3)sc2n1 | 67.4% | 26.9% | 70.2% | 56.2% | 95.4% | 61.2% | 55.8% | 119% | 64.8% | 63.1% | 56.5% | 46.9% | 76.2% | 84.5% | 52.1% | 68.2 | 61.5% | 83% | 52.4% | –
COc1cc(CNC(=O)/C=C/c2ccc3c(c2)OCO3)ccc1OCc1cn(-c2ccc([N+](=O)[O-])cc2)nn1 | 118% | 71.5% | 82.6% | 78.2% | 106% | 90.5% | 64.3% | 113% | 99.5% | 72.4% | 69.3% | 74.2% | 90.5% | 97.7% | 75.7% | 99.3 | 107% | 108% | 86.7% | –
O=C(/C=C/c1cccc(OCc2ccccc2)c1)c1nc2ccccc2[nH]1 | 100% | 36.4% | 59% | 33.2% | 62.8% | 62.5% | 66.1% | 91.3% | 10.2% | 5.98% (active) | -33.3% (active) | -52% (active) | 58% | 105% | 59.4% | 87.8 | 60.3% | 38.3% | 64.5% | –
N#Cc1c(-c2ccc(Br)cc2)nc2n[nH]c(-c3ccc(Br)cc3)c2c1-c1ccc(F)cc1 | 109% | 70.7% | 85.2% | 65.3% | 135% | 91.2% | 70.1% | 163% | 102% | 74.9% | 80.7% | 72.7% | 101% | 98.1% | 96.4% | 72.7 | 75.1% | 106% | 97.2% | –
O=C(N/N=C/c1ccc(-c2ccc(O)cc2)s1)c1[nH]c2ccc(Br)cc2c1-c1ccccc1 | -4.17% (active) | 12.3% | 4.89% (active) | 15.2% | 22.2% | -2.55% (active) | 37.2% | -8.65% (active) | -8.51% (active) | -13.3% (active) | -22.4% (active) | -8.25% (active) | 25.1% | 18.7% | 20.3% | 31.6 | 12.9% | 21.4% | -27.4% (active) | –
COc1c(F)ccc(C(=O)Nc2ccc3nc(NC(=O)C4CCCN(S(=O)(=O)c5cccc(Cl)c5)C4)sc3c2)c1F (stereo not given) | 88.5% | 92.8% | 84.3% | 75.2% | 118% | 82.4% | 74.4% | 113% | 85.3% | 42.8% | 44.5% | 42.8% | 98.8% | 102% | 83.1% | 105 | 81.6% | 105% | 80.5% | 62.6
CC1CN(c2oc(-c3ccc([N+](=O)[O-])cc3)nc2C#N)CC(C)O1 (stereo not given) | 103% | 95.2% | 91.5% | 81.7% | 109% | 108% | 98.2% | 97.2% | 100% | 99.8% | 83.3% | 101% | 103% | 107% | 102% | 110 | 103% | 110% | 95.4% | 94.4
NS(=O)(=O)c1ccc(-n2cc(-c3cccc(NC(=O)c4cc(C(F)(F)F)cc(C(F)(F)F)c4)c3)nn2)cc1 | 81.8% | 63.8% | 74.7% | 102% | 72.9% | 66.1% | 75.3% | 152% | 75.4% | 75.1% | 47.4% | 90% | 40.7% | 70.5% | 85.9% | 68.4 | 63.1% | 78.5% | 81.6% | –
N#Cc1c(-c2cccc(Cl)c2Cl)cc(-c2ccc3ccccc3c2)[nH]c1=O | 126% | 49% | 19.1% | 24.6% | 48.9% | 40.8% | 47.2% | 87.5% | 38.3% | 71.5% | 67.4% | 68.3% | 41.5% | 77.4% | 4.49% (active) | 99.7 | 65.1% | 31.6% | 42.4% | –
COc1c(F)ccc(C(=O)Nc2ccc3nc(NC(=O)C4CCCN(S(=O)(=O)c5cccc(Br)c5)C4)sc3c2)c1F (stereo not given) | 94.9% | 90.9% | 88.4% | 79.3% | 118% | 82.9% | 76.4% | 112% | 89.5% | 49.3% | 55.9% | 51.7% | 104% | 104% | 73.6% | 112 | 86.8% | 106% | 85.3% | 56.6
